According to PubChem BioAssay AID778 (Sanford-Burnham Center for Chemical Genomics, 2007):
The campaign covered roughly 96,000 compounds. About 20,000 (21%) were called active. The list is a sample of the results. Unmarked numbers belong to inactive results.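 Rule for the calls: active = CYP2C19 inhibition above a set limit at 5 µM in the primary screen (cut at about 50% in these data); inactive = the rest.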

molecular target: Cytochrome P450 2C19 (Homo sapiens) (UniProt P33261); experiment: blockers of cytochrome P450 2C19 activity – biochemical, luminescence, ADME assay, primary screen (AID 778); details: CYP2C19 Supersomes, luciferin-H EGE luminescence, 30 min; at 5 µM; stronger effect = higher value;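 note: plate controls were negative control wells for no effect and 2.5 mM tranylcypromine positive control for full effect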
Sequence (P33261 whole entry, looked up): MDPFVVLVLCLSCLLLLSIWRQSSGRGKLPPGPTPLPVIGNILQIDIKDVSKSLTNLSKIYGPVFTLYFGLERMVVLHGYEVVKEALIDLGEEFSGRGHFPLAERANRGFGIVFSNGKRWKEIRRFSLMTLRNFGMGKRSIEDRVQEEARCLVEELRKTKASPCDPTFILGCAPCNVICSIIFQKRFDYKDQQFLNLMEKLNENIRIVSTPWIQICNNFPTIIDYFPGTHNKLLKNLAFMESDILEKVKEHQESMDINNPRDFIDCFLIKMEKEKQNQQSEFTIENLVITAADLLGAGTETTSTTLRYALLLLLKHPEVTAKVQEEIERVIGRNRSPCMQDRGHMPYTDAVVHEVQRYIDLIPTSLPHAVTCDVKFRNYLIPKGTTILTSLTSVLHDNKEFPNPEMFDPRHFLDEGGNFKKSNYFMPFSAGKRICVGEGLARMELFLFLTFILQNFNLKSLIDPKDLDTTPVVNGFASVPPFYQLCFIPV

Compound | inhibition
O=C(Nc1ccn(Cc2ccccc2F)n1)c1ccc(COc2ccc(Cl)cc2Cl)o1 | 57.8% (active)
CC(=O)N1CCN(c2ccc(NCc3ccc(C(C)C)cc3)cc2)CC1 | 50.5% (active)
CC1(C)Oc2ccc(C(=O)N3CCOCC3)cc2N(CC(=O)Nc2ccccc2)C1=O | 30.3%
COC(=O)c1ccc2c(c1)S(=O)(=O)NC(=NCCCN1CCOCC1)S2 | 6.8%
COc1ccccc1CNC(=O)C1CCN(c2nc3ccccc3o2)CC1 | 3.5%
COc1ccccc1NC(=S)NC(=O)C(C)C | 16.5%
O=C(Cc1ccc(S(=O)(=O)N2CCOCC2)s1)NCCC(c1ccccc1)c1ccccc1 | 41.9%
Cc1cccc(Cn2c(N3CCN(c4ccccc4)CC3)nc3c2c(=O)n(C)c(=O)n3C)c1 | 72.8% (active)
C=CCN(c1ccc(C(N)=O)cc1)S(C)(=O)=O | -3.9%
CCOc1ccc(NC(=O)Nc2ccc(N(C)C(C)=O)cc2)cc1 | -7.4%
O=C(CSc1nc(-c2ccco2)cc(C(F)(F)F)n1)N1CCc2ccccc2C1 | 42.7%
O=C(C(NS(=O)(=O)c1cccc2nsnc12)c1ccccc1)N1CCN(c2ccccc2)CC1 (stereo unspecified) | 86.3% (active)
CCCCn1c(=S)[nH]c2cc(S(=O)(=O)N3CCCCC3)ccc21 | 25.4%
Oc1c(C(c2ccco2)N2CCC3(CC2)OCCO3)sc2ncnn12 (stereo unspecified) | 68.4% (active)
Cc1ccc(C(C(=O)NC2CCCC2)N(Cc2ccco2)C(=O)CCC(=O)Nc2ccccn2)cc1 (stereo unspecified) | 10.6%
O=C1NC(Nc2nc3ccccc3s2)(C(F)(F)F)C(=O)N1C1CCCCC1 (stereo unspecified) | 68.9% (active)
CCOC(=O)CSc1nnc(CNc2nc(-c3ccccc3)cs2)n1C | 35%
CN1CC(c2ccccc2)C2(COc3ccccc3C2=O)C12C(=O)Nc1ccccc12 (stereo unspecified) | 46.7%
Cc1nn(Cc2ccc(F)cc2)c(C)c1NC(=O)c1noc2c1CCc1ccccc1-2 | 1%
CCCC1CC(C)(C(=O)Cn2[nH]c(=O)ccc2=O)OC1=O (stereo unspecified) | 0.3%
COc1ccccc1-c1nc(C#N)c(N2CCC(C(N)=O)CC2)o1 | -9.9%
O=S(=O)(Nc1ccc2nc(-c3ccco3)[nH]c2c1)c1ccccc1 | 92.4% (active)
O=C(NC1CCCCC1)C1c2ccccc2C(=O)N1Cc1ccco1 (stereo unspecified) | 12.4%
Cc1ccc(S(=O)(=O)c2nc(NCCCn3ccnc3)sc2Cl)cc1 | 99.4% (active)

Compound | inhibition
CCC(C)(C)n1nnnc1C(c1cccs1)N1CCN(Cc2ccccc2)CC1 (stereo unspecified) | 61.8% (active)
CN(C(=O)c1ccno1)c1nnc(-c2cccnc2)s1 | -0.7%
Cc1cc(C)nc(NC(=O)Nc2ccccc2C(F)(F)F)n1 | 21%
CC1CCC(NC(=O)c2ccc(N3CCCC3=O)cc2)CC1 (stereo unspecified) | -0.4%
Cc1c(Br)c([N+](=O)[O-])nn1C(C)C(=O)Nc1nccs1 (stereo unspecified) | 37.1%
Cc1c(C)c2cc3c4c(oc3c(C)c2oc1=O)CCCC4 | -0.1%
Cc1ccccc1NC(=O)c1ccccc1 | -2%
CC(=O)Nc1cccc(-c2cnc3ccccc3n2)c1 | 14.9%
CC(C)(C)NC(=O)COc1ccc(CNc2ccc3[nH]c(=O)[nH]c3c2)cc1 | 11.8%
Cc1ccc2oc(=O)c3cnn(CC(=O)N4CCCCCC4)c3c2c1 | -5.2%
COC(=O)C(NC(C)=O)(Nc1nc2c(s1)CCCC2)C(F)(F)F (stereo unspecified) | 39.3%
CCOC(=O)N1CCN(CC(=O)Nc2cc(C)nn2-c2nc3ccccc3s2)CC1 | 39.8%
O=C(Oc1ccccc1)c1ccc2nccnc2c1 | 20.3%
Cc1ccccc1-n1nc(C)c2cc(C(=O)NC3CC3)sc21 | 61.4% (active)
O=C(NCCCCCCCCCNC(=O)C(F)(F)F)C(F)(F)F | 13.6%
Cn1c2ccccc2c2c(C(=O)N3CCN(c4ccc(F)cc4)CC3)cn(C3CCCC3)c(=O)c21 | 85.8% (active)
C=CCn1c(SCC(=O)/C(C#N)=C(\C)N)nc2sc(C)c(C)c2c1=O | 6.6%
CSCCC(NC(=O)C1CCC(C)CC1)C(=O)NCc1ccco1 (stereo unspecified) | 8.2%
CCSc1nnc(NC(=O)c2ccc(C)cc2)s1 | 25.5%
N#CC(C(N)=O)=C1CCC2(CC1)OCCCCO2 | 24.1%
CCOc1ccc(S(=O)(=O)N(CC(=O)O)c2ccccc2)cc1 | 2.3%
COc1ccc(OC)c(NC(=O)c2cnn(-c3ccccc3Cl)c2NC(=O)c2ccco2)c1 | -0.9%
CC(Oc1ccc(Cl)cc1)C(=O)OCC(=O)Nc1ncc(Cl)cc1Cl (stereo unspecified) | 24.2%
Nc1nonc1C(=O)NCCc1ccccc1 | 31.5%

Compound | inhibition
CC1CCc2sc3nc(N4CCN(CCO)CC4)n4ncnc4c3c2C1 (stereo unspecified) | 37.2%
CC(NC(=O)C1CCC(CNc2c(N3CCOCC3)c(=O)c2=O)CC1)c1ccccc1 (stereo unspecified) | -2.1%
O=C(Nc1ncc2c(n1)CC(c1ccco1)CC2=O)c1ccc(Cl)cc1 (stereo unspecified) | 28.4%
O=C(OCC(O)C(O)COC(=O)c1ccccc1)c1ccccc1 (stereo unspecified) | 83.5% (active)
O=C(NCc1ccccn1)c1cc2ccccc2oc1=O | 1.3%
CC(C)(C)Oc1ncc(Br)c(OC(C)(C)C)n1 | -12.1%
Cc1ccc(N2CCN(/N=C/c3cccs3)CC2)cc1 | 35.3%
Cc1ccc(/C=N\n2c(-c3ccccc3)n[nH]c2=S)s1 | 4.8%
CCCOc1ccc(NC(=O)C2CCCNC2=O)cc1 (stereo unspecified) | 3.9%
COc1cccc2c(=O)n(CC(=O)N3CCCCCC3)ccc12 | 56.9% (active)
COc1cc2[nH]c(=S)n(Cc3ccc(C)o3)c(=O)c2cc1OC | -7.9%
CC1CCCN(C(C(=O)Nc2ccc(C(C)C)cc2)c2ccc3c(c2)OCO3)C1 (stereo unspecified) | 17.7%
COc1cc(NS(=O)(=O)c2ccc(NC(C)=O)cc2)cc(OC)c1 | 98% (active)
O=C(CC1OC(=O)c2ccccc21)NC1CCCCC1 (stereo unspecified) | -5.7%
Cc1ccccc1/[N+]([O-])=C/c1ccncc1 | 42.4%
CCOC(=O)C1CCN(C(=O)C2CCN(S(=O)(=O)c3c(C)noc3C)CC2)CC1 | 14.7%
Cn1cccc1C(=O)Nc1nccs1 | 8.5%
Cc1csc(OCC(=O)Nc2ccc(C)c(C)c2)n1 | 15.8%
CCCc1ccc(-c2csc(NC(=O)Cc3cccs3)n2)cc1 | 28%
COc1ccc(Nc2cc(=O)oc3ccccc23)cc1 | 17.7%
Cc1ccccc1OC(=O)Cn1c(C(F)(F)F)nc2ccccc21 | 35.4%
Cc1ccc(O)c(NC(=O)COc2cc(C)ccc2C)c1 | -2.7%
CC(=O)c1c(C)[nH]c(C(=O)NCc2ccc(C)cc2)c1C | 43.8%
CCn1c(SCC(=O)Nc2ccc3c(c2)OCCO3)nc2c(c1=O)SC(C)C2 (stereo unspecified) | 61.9% (active)

Compound | inhibition
CCOC(=O)C(CCOc1cccc(CC)c1)C(=O)OCC | 42%
CCOC(=O)c1sc(NC(=O)CSc2nnc(-c3ccco3)o2)c(C(=O)OCC)c1C | 25.2%
COC(=O)C1C(=O)NCC1c1ccc(OC)cc1 (stereo unspecified) | 13.7%
CCCC(O)(c1ccc(OC)cc1)C(CN(C)C)c1ccccc1 (stereo unspecified) | -13.2%
O=C(Cn1nnc(-c2ccc3c(c2)OCO3)n1)NCc1ccco1 | 0.8%
O=C(CSCc1c(Cl)cccc1Cl)NN1C(=O)c2ccccc2C1=O | 43.5%
CCOC(=O)C1CCN(C(=O)Cc2c(C(=O)O)[nH]c3ccccc23)CC1 | 2.6%
O=c1c2c(nc3nc[nH]n13)CCC2 | -17.9%
COc1cc2c(cc1OC)C(c1ccncc1)CC(=O)N2 (stereo unspecified) | 16.4%
COc1ccc(OC)c(CNC(=O)C2CCCN(c3nc4ccccc4o3)C2)c1 (stereo unspecified) | 17.2%
COc1ccc(CCn2c(NCCCN3CCOCC3)nc3c2c(=O)[nH]c(=O)n3C)cc1 | 25.2%
CCC(c1nnnn1Cc1ccco1)N(Cc1cc2cc(OC)ccc2[nH]c1=O)C1CCCCC1 (stereo unspecified) | 53.6% (active)
Cc1c(Cl)c([N+](=O)[O-])nn1Cc1ccc(C(=O)N/N=C\c2cc(Cl)ccc2O)o1 | 31.1%
O=C(c1ccccc1)N1CCN(C(=O)N2CCCCC2)CC1 | 39.7%
COC(=O)c1ccccc1NC(=O)Cn1nc(C(F)(F)F)c2c1CCC2 | 36.4%
Cc1ccc(NC(=O)N2CCC(c3nc4c(nnn4Cc4c(F)cccc4Cl)c(=O)[nH]3)CC2)cc1 | 95.1% (active)
COC(=O)CSc1nnc(-c2cccnc2)o1 | 7.2%
COc1cc2c(cc1OC)C(C(=O)NCc1ccco1)C1c3ccccc3CCN1C2=O (stereo unspecified) | 10.7%
Cc1ccn2cc(-c3nonc3C)cc2c1 | 50.1% (active)
Cc1cc(C)c2c(n1)nn1c(-n3ccnc3)cc(C)nc21 | 4.7%
CCCCN1C(=O)CC(N2CCOCC2)C1=O (stereo unspecified) | -0.3%
CCN1CCN(C(=O)/C=C\C(=O)O)CC1 | -10.4%
N#CCCN1CCN(S(=O)(=O)c2ccc(S(=O)(=O)NC3CCCCC3)cc2)CC1 | 13.3%
O=C(COc1cccc(-n2cnnn2)c1)NCCC1=CCCCC1 | 89.3% (active)
